Assay outcomes deposited in PubChem by Sanford-Burnham Center for Chemical Genomics.
Peg3 prom inh – Peg3 promoter-driven luciferase inhibitors, primary screen, cell-based, HeLa, luciferase luminescence; HeLa PEG-Prom luciferase reporter, overnight; inhibition, % at 20 µM; hit rate 1.7% among 360,000; AID 588405, 2011;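 active = inhibition of at least 50% at 20 µM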
CF NFkB inh – inhibitors of PAF-induced NF-kB signaling, primary screen, cell-based, GFP fluorescence, uHTS; KKLEB NF-kB-GFP reporter, GFP fluorescence overnight; inhibition, % at 5 µM; hit rate 0.86% among 360,000;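 active = at least 50% inhibition at 5 µM, scaled per plate between neutral and stimulator controls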;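 also: PAF is a Pseudomonas aeruginosa culture filtrate used as stimulus; plate controls were PAF-stimulated DMSO wells for no effect and unstimulated DMSO wells for full effect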
TWEAK Fn14 block – inhibitors of TWEAK-Fn14 signaling, primary screen, luciferase reporter cells, uHTS; TWEAK-stimulated Fn14 reporter cells, luciferase luminescence, 8 h; hit rate 2% among 360,000; inhibition, % at 10 µM; in the data active = inhibition above about 50%
TROY signal inh – inhibitors of TROY-driven NF-kB signaling, primary screen, Q293 LMP1-TROYcd cells, NF-kB luciferase, uHTS. Q293 LMP1-TROYcd NF-kB luciferase reporter, 4 h. inhibition, % at 10 µM. hit rate 0.98% among 360,000;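 active = compounds whose plate-normalised and pattern-corrected inhibition of the luciferase reporter signal at the single screening dose is 50% or more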
KKLEB cytotox – cytotoxicity in KKLEB CF airway cells, primary screen, cytotoxicity control for CF NF-kB inhibitor project, cell-based, uHTS, fluorescence assay plates. hit rate 0.36% among 360,000. KKLEB CF airway cells viability, ATPlite luminescence, overnight; stronger effect = lower value; cells stimulated with P. aeruginosa culture filtrate. activity change (cytotoxicity), % at 5 µM;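 active = corrected activity change at or below -50% at 5 µM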
HIF-2a inh – HIF-2a reporter inhibitors, primary screen, luminescence, 786-0 RCC cells | 786-0 RCC cells HIF-2a reporter, luciferase luminescence, overnight | inhibition, % at 18.8 µM | hit rate 0.72% among 360,000;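 active = inhibition of the luminescence signal of 40% or more relative to plate controls, in a single-dose primary screen at 18.75 µM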
Numbers without * were called inactive; . = not tested or not shown. Compounds with a hit are over-represented: about 4% of the library has one in this group of screens.

SMILES	Peg3 prom inh	CF NFkB inh	TWEAK Fn14 block	TROY signal inh	KKLEB cytotox	HIF-2a inh
COc1ccccc1-c1cccc(-c2nc(C(=O)Nc3nccs3)cc3c2[C@@H](CCO)N(C(=O)CC2CC2)C3)c1	.	.	27.0	4.9	.	-6.1
COc1ccc(-c2nc3ccccn3c2NCc2ccc3c(c2)OCO3)cc1	-161.6	4.0	-7.3	-53.3	-8.9	-174.5
COc1cccc(CNC(=O)[C@@H]2CCCN2C(=O)[C@@H]2CCCN2C(=O)c2cccc(OC)c2)c1	.	.	17.7	-4.9	.	3.4
CC[n+]1cccc(-c2nc3ccccc3s2)c1	7.9	-4.8	69.4*	64.1*	0.9	28.7
COc1cc(/C=N/Nc2ccccc2[N+](=O)[O-])cc(OC)c1O	-71.6	-24.0	-10.6	-4.4	10.8	-95.0
CC(=O)c1ccc(-c2ccc(C(=O)NCC(c3ccc(F)cc3)N3CCOCC3)o2)cc1 (stereo not given)	-38.2	-12.8	-24.6	-14.4	-0.2	-35.2
CC(C)n1nc(C(=O)Oc2ccc(Cl)cc2)c2ccccc2c1=O	6.1	36.2	51.1*	35.4	-5.9	5.3
CC(C)(C)c1ccc(-c2cc(-c3ccccc3O)[nH]n2)cc1	-69.3	-6.7	85.1*	83.3*	-4.3	-29.6
CC(=O)Nc1ccc(NC(=O)CSc2nc3[nH]ncc3c(=O)n2-c2ccccc2)cc1	-3.7	0.7	18.2	12.2	0.7	16.1
COc1ccc(/C=C2\CCC/C(=C\c3ccc(OC)c(OC)c3OC)C2=O)c(OC)c1OC	23.2	4.7	6.7	21.2	-2.5	19.8
O=C(O)[C@@H](O)[C@H](O)C(=O)O	-0.8	4.5	-1.1	6.6	-61.2*	2.4
CCCCOc1ccc(C(=O)N(CC)CC(=O)NCc2cccs2)cc1	8.1	-11.2	19.0	-11.0	12.8	-17.9
COc1cc(/C=C2/SC(=Nc3ccc(O)cc3)NC2=O)ccc1O	-56.6	71.3*	60.3*	40.1	3.2	13.1
O=C(OCc1ccccc1)N(CCCCN(CCCNCc1ccccc1)C(=O)OCc1ccccc1)CCCNCc1ccccc1	108.1*	68.5*	102.5*	33.7	-90.3*	89.1*
C[C@]12C=CC(=O)C=C1CC[C@@H]1[C@@H]2[C@@H](O)C[C@@]2(C)[C@H]1CC[C@]2(O)C(=O)COC(=O)CCC(=O)O	12.0	55.6*	-4.0	20.8	16.0	31.8
COc1cccc(/C=N/Nc2nc(Nc3ccccc3)nc(-n3nc(C)cc3C)n2)c1O	32.3	-19.6	34.7	-44.2	-11.7	-93.8
COC(=O)Cc1ccc2sc(-c3ccccc3)nc2c1	-112.6	3.9	55.9*	12.0	-5.3	-183.4
C=CCNC(=S)N1CCN(Cc2ccc3c(c2)OCO3)CC1	9.2	-4.4	-13.6	27.1	7.2	14.8
O=c1c(Br)c(N2CCCC2)cnn1-c1ccccc1	-268.5	-8.9	6.7	-28.2	4.3	-172.2
Cc1ccc(NC(=S)NNC(=S)Nc2cccc(C(F)(F)F)c2)cc1	-9.9	2.6	-33.0	-27.9	-21.5	-51.2
CC1=CC(=C(C#N)c2nc3ccccc3s2)C=C(C)N1c1ccc(F)cc1	-120.6	-10.2	-11.5	10.8	-1.3	-169.9
COc1ccc(-n2c(C)cc(C(=O)COc3ccc(C)nc3[N+](=O)[O-])c2C)cc1	-14.9	-4.5	49.8	57.9*	11.0	34.2
CCn1c(SCC(=O)N/N=C/c2c[nH]c3ccccc23)nnc1-c1ccc(C(C)(C)C)cc1	35.0	-12.1	59.7*	22.6	7.2	-11.9
Cc1ccc(-n2nc3c(N4CCC(C(=O)NCCc5ccco5)CC4)nnc(C)c3c2C)cc1	30.0	3.5	3.9	-4.5	-10.9	17.1
COC(=O)c1ccc(CNC(=O)c2ccccc2C(=O)NCC2(CBr)OCCO2)cc1	0.2	-7.4	-22.8	-7.3	0.2	10.9
SMILES	Peg3 prom inh	CF NFkB inh	TWEAK Fn14 block	TROY signal inh	KKLEB cytotox	HIF-2a inh
O=C(NCc1ccccc1)c1ccc(-c2cn[nH]c2)c2ccoc12	-170.5	54.1*	-21.7	-11.5	-66.9*	-171.2
Cc1c(P(=S)(c2ccccc2)c2ccccc2)[n+]2ccccc2n1C/C=C/c1ccccc1	82.5*	45.8	29.9	36.4	-5.0	-32.9
CCOC(=O)[C@H]1[C@H]2COc3ccc(Cl)cc3[C@@H]2N2C(=O)CN(C)C(=O)[C@@]12C	-68.0	14.6	1.9	-1.6	-7.4	5.9
COc1ccc(C(=O)O/N=C(\N)c2ccc(OC)c(OC)c2)c(OC)c1	-130.7	-9.3	-6.3	-40.8	11.0	-115.5
C[C@]12CC[C@@H]3c4ccc(O)cc4CC[C@H]3[C@@H]1CC[C@@H]2O	24.8	-7.1	1.2	4.8	26.8	-8.0
CN(C)CCN(Cc1ccccc1)C(=O)c1[nH]c(C(F)(F)F)nc1-c1ccccc1	4.2	-0.4	-13.0	10.0	-20.8	12.2
O=c1[nH]c(=O)c2[nH]c(=S)n(-c3ccccc3)c2[nH]1	15.0	8.8	14.3	-17.5	11.1	-6.1
CC(=O)c1c(Nc2ccc3c(c2)OCCO3)oc(C)cc1=O	-68.9	-21.9	69.9*	38.7	4.7	-49.9
O=C(ONC(=O)C1CCCCC1C(=O)NOC(=O)c1ccccc1)c1ccccc1 (stereo not given)	13.0	6.6	51.0*	27.1	5.5	3.1
O=Cc1cn(-c2ccccc2)nc1-c1ccccc1	-71.5	6.3	1.7	-17.6	-15.2	-155.5
N#CC(C#N)=Cc1cc2ccccc2nc1N1CCOCC1	3.9	-23.1	34.9	27.9	-1.6	7.8
CC1=CC(=O)C=CC1=Nc1ccc(N(C)C)cc1	-4.1	42.6	67.4*	8.8	-5.2	-37.5
C=CCOc1ccccc1CN(C(=O)CCl)c1ccc2c(c1)OCO2	-18.3	92.0*	26.0	-1.9	-84.7*	-14.5
Cc1nc(NCCc2ccccc2)c2oc3ccccc3c2n1	-3.9	8.7	51.7*	30.5	-6.9	-33.0
COc1cc(/C=N/Nc2ccc(S(N)(=O)=O)cc2[N+](=O)[O-])cc(OC)c1O	20.0	-15.8	-49.6	59.3*	20.6	8.5
O=c1c2c(c(-c3ccccc3)nn1Cc1ccccc1)CCCC2	-21.0	12.6	-10.9	-10.2	-2.0	-7.2
O=C1OC2(CCCCC2)OC(=O)C1=CNc1nccs1	-5.1	9.1	55.4*	.	3.6	14.8
